The panel holds about 83,000 compounds, 20% with a hit somewhere; the sample as a whole holds those more often.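 Note: values are percent growth. 100 is the growth of untreated cells, values between 100 and 0 indicate rising inhibition; between -100 and 0 indicates cell death.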 The source made the active and inactive calls. Rule for the calls: active = growth percent below 10; inactive = the rest.
Key:
Test in all cases: NCI-60 one-dose screen, 48 h (100 = growth as untreated, 0 = no growth, -100 = all killed)
Conditions in all cases: 10 µM unless noted
[1] = system: DU-145 prostate
[2] = system: K-562 leukemia
[3] = system: MALME-3M melanoma
[4] = system: MDA-MB-231 breast
[5] = system: RXF 393 renal
[6] = system: SF-268 CNS
[7] = system: SF-295 CNS
[8] = system: SF-539 CNS
[9] = system: UACC-257 melanoma
[10] = system: M14 melanoma
[11] = system: HCT-15 colon
[12] = system: HT29 colon
[13] = system: SNB-75 CNS
[14] = system: SNB-19 CNS
[15] = system: U251 CNS
[16] = system: PC-3 prostate
[17] = system: SK-MEL-5 melanoma
[18] = system: UACC-62 melanoma
[19] = system: LOX IMVI melanoma
[20] = system: SK-MEL-28 melanoma

Measured: growth

O=C(Nc1ccccc1)Nc1ccc2cc3ccc(NC(=O)Nc4ccccc4)cc3nc2c1
inactive: [1] 39.2% | [5] 28.5% | [7] 17.8% | [9] 104% | [10] 47.2% | [11] 93.9% | [16] 51.5% | [17] 83% | [18] 18.7%
active: [2] 1.08% | [3] -9.29% | [4] -51.4% | [6] -22.4% | [8] -56% | [12] 4.81% | [13] -0.331% | [14] -27.5% | [15] -39.3% | [19] -52.8% | [20] -13.4%

CCCCOc1ccc(/C(C)=N/Nc2cc(C)nc3ccc(Br)cc23)cc1
inactive: [1] 96.3% | [2] 15.7% | [3] 145% | [4] 81.3% | [5] 94.3% | [6] 96.3% | [7] 76.2% | [8] 98.7% | [9] 114% | [10] 104% | [12] 45.1% | [13] 103% | [14] 91.9% | [15] 31.9% | [16] 80.3% | [17] 96.7% | [18] 98.5% | [19] 33.9% | [20] 106%
active: [11] 7.75%

COc1ccc(C(=O)/C=C/c2cc3ccccc3n3nnnc23)cc1
inactive: [1] 115% | [2] 91.8% | [3] 108% | [4] 106% | [5] 106% | [6] 108% | [7] 102% | [8] 107% | [9] 114% | [10] 110% | [11] 97.3% | [12] 110% | [13] 98.3% | [14] 99.1% | [15] 101% | [16] 103% | [17] 103% | [18] 97.7% | [19] 104% | [20] 110%

ClC1=C(Br)C(Br)(Br)C(=C(Br)Br)C1(Br)Br
inactive: [1] 104% | [2] 70.1% | [3] 94.1% | [4] 79.2% | [5] 94.3% | [6] 108% | [7] 115% | [8] 100% | [9] 87.6% | [10] 81.6% | [11] 79.2% | [12] 82.5% | [13] 96.6% | [14] 93.9% | [15] 94.5% | [16] 82.8% | [17] 92.6% | [18] 81.2% | [19] 77.9% | [20] 102%

CC1(C)CC(O)CCCCCCOc2c(CN)cccc2NC(=O)c2nc(cnc2N)-c2ccc(cc2)S1(=O)=O (stereo not given)
active: [2] -26.3% | [3] -71.5% | [8] -60.5% | [10] -72.7% | [11] -14.4% | [12] 9.7% | [14] 8.06% | [15] -26.6% | [17] -31.7%
inactive: [1] 15.1% | [4] 39.8% | [5] 19.6% | [6] 26.1% | [7] 21.3% | [9] 21.9% | [13] 53.7% | [16] 22.6% | [18] 41.3% | [19] 13% | [20] 43.4%

O=C(CCN1CCCC1)Nc1ccc2c(NCCCc3ccccc3)c3ccccc3nc2c1
inactive: [6] 21% | [7] 46.9% | [8] 13.7% | [9] 14.7% | [11] 36.3% | [13] 23% | [14] 24.6% | [17] 67.4% | [18] 43.5% | [20] 66.1%
active: [1] -52.6% | [2] -7.07% | [3] -90.7% | [4] -24.3% | [5] 5.65% | [10] -61.5% | [12] 3.74% | [15] -58.9% | [16] -0.52% | [19] -87%

C/C(=N\NC(=O)CSc1nc2ccccc2c(=O)n1Cc1ccc(S(N)(=O)=O)cc1)c1ccc(F)cc1
inactive: [1] 111% | [2] 103% | [3] 106% | [4] 101% | [5] 109% | [6] 98.8% | [7] 102% | [8] 104% | [9] 107% | [10] 107% | [11] 96.9% | [12] 94.7% | [13] 98.5% | [14] 102% | [15] 103% | [16] 102% | [17] 105% | [18] 102% | [19] 97.6% | [20] 117%

CCCCCCCCO/N=C\c1c2c(O)c3c(O)c(C)c4c(c3c1O)C(=O)C(C)(O/C=C\C(OC)C(C)C(OC(C)=O)C(C)C(O)C(C)C(O)C(C)/C=C\C=C(\C)C(=O)N2)O4 (stereo not given)
inactive: [1] 32.9% | [2] 16.7% | [3] 40.7% | [4] 12.7% | [5] 38.7% | [6] 43.1% | [8] 42.9% | [10] 27% | [11] 19.1% | [13] 36% | [14] 29.2% | [15] 13.7% | [16] 13.1% | [17] 17.7% | [18] 26.2% | [19] 30.2% | [20] 51.5%
active: [7] 4.44% | [9] 8.62% | [12] 2.82%
